# Results: ChEMBL document CHEMBL3988442, “University of Dundee, Small-Polar-MMV Screening Library” (2021)
# Screen size: about 69,000 compounds; about 1,000 (1.4%) showed an effect of 50% or more. The list comes from a sample in which strong results are over-represented; it also holds similar structures and randomly drawn compounds.
# Tested on: Leishmania donovani
# Experiment: Leishmania intramacrophage assay
# Format: functional, organism-based
# Set-up: scale not given: in the data most compounds retested in dose-response had high values
smiles,measurement,setting,value
CC(c1c(F)cccc1F)N1CCN(Cc2nccn2C)CC1 (centres undefined),Percent Effect,"30.3 µM, […]",28.44%
O=C(N1CCCC1)N1CCc2ncnc(C3CCOC3)c2CC1 (centres undefined),Percent Effect,"30 µM, 30.03 µM",-0.6847%
CN(Cc1cc2cc(F)ccc2[nH]1)C(=O)C1CC(=O)N(C2CC2)C1 (centres undefined),Percent Effect,"30.3 µM, […]",14.52%
CN(Cc1cc2cc(F)ccc2[nH]1)C(=O)C1CC(=O)N(C(C)(C)C)C1 (centres undefined),Percent Effect,"30.3 µM, […]",55.15%
CCN1CC(C(=O)N(C)Cc2cc3cc(F)ccc3[nH]2)CC1=O (centres undefined),Percent Effect,"30.3 µM, […]",16.63%
COC(=O)c1ccc(F)c(Cn2nc(C)cc2C)c1,Percent Effect,"30.3 µM, […]",38.02%
O=S(=O)(NC(CO)Cc1c[nH]c2ccccc12)c1cncc(F)c1 (centres undefined),Percent Effect,"30.3 µM, […]",19.78%
Cc1ccc(C(=O)N2CCc3c(COCC4CC4)cncc3C2)o1,Percent Effect,"30.3 µM, […]",-21.23%
COCc1nc(CNc2cccc(-c3ncon3)c2)cs1,Percent Effect,"30.3 µM, […]",70.63%
COCc1nc(CNc2cccc(-c3csc(C)n3)c2)cs1,Percent Effect,"30.3 µM, […]",-17.78%
COCc1nc(CNc2cccc(-c3nc(C)c(C)o3)c2)cs1,Percent Effect,"30.3 µM, […]",3.012%
N#Cc1nccnc1NC1CCN(c2ccccc2Br)C1 (centres undefined),Percent Effect,"30.3 µM, […]",-7.134%
OCCN1CCC(CNCc2ccc(N3CCCCC3)cc2)CC1,Percent Effect,"30.3 µM, […]",79.78%
OCCN1CCC(CNCc2ccc(Br)cc2)CC1,Percent Effect,"30.3 µM, […]",77.88%
N#Cc1ccc(CNCC2CCN(CCO)CC2)cc1,Percent Effect,"30 µM, 30.03 µM",18.87%
Cc1ncccc1CNCC1CCN(CCO)CC1,Percent Effect,30 µM,29.11%
CS(=O)(=O)c1ccc(CNCC2CCN(CCO)CC2)cc1,Percent Effect,"30 µM, 30.03 µM",7.016%
NC(=O)c1ccc(CNCC2CCN(CCO)CC2)cc1,Percent Effect,"30.3 µM, […]",-0.3402%
Cc1ccc(CNCC2CCN(CCO)CC2)cc1,Percent Effect,"30.3 µM, […]",-12.85%
CCc1ccc(CNCC2CCN(CCO)CC2)cc1,Percent Effect,"30.3 µM, […]",73.93%
OCCN1CCC(CNCc2cn(-c3ccccc3)nn2)CC1,Percent Effect,"30.3 µM, […]",-6.29%
Cn1cc(CC2CC(=O)N(Cc3ccccc3OC(F)F)C2=O)cn1 (centres undefined),Percent Effect,"30.3 µM, […]",7.915%
Cl.NC1CCN(C(=O)c2c(F)cccc2Br)CC1,Percent Effect,"30.3 µM, […]",2.162%
COc1ccc([C@@H]2CN(c3cnccn3)C[C@H]2N(C)C)cc1,Percent Effect,"30.3 µM, […]",-8.819%
CC(C)Cn1cc(NC(=O)NC(C)(C)c2nccs2)cn1,Percent Effect,"30.3 µM, […]",-3.295%
CCN(CC1CN(Cc2nccn2CC)CCO1)c1cccnn1 (centres undefined),Percent Effect,"30.3 µM, […]",7.569%
CCS(=O)(=O)N1CCC(NC(=O)c2cc(C(C)C)ccc2O)CC1,Percent Effect,30 µM,11.27%
CC(=O)N1CCC1c1cc(N2CCNC(=O)C2)nc(C)n1 (centres undefined),Percent Effect,"30.3 µM, […]",23.92%
Cc1cnc(CN2CCCC(c3cc(C(N)=O)[nH]n3)C2)o1 (centres undefined),Percent Effect,"30 µM, 30.03 µM",5%
c1ccc(-c2nnc(CN3CCOC(Cn4cccn4)C3)o2)cc1 (centres undefined),Percent Effect,30 µM,14.93%
Cn1ncc2c1CN(Cc1cccnc1)CC2COCC1CC1.O=C(O)C(F)(F)F.O=C(O)C(F)(F)F.O=C(O)C(F)(F)F (centres undefined),Percent Effect,"30 µM, 30.03 µM",26.28%
Cc1ccc(CN2Cc3c(cnn3C)C(COCC3CC3)C2)s1 (centres undefined),Percent Effect,"30.3 µM, […]",92.44%
Cn1ncc2c1CN(Cc1ccc(F)cc1)CC2COCC1CC1.O=C(O)C(F)(F)F.O=C(O)C(F)(F)F (centres undefined),Percent Effect,"30.3 µM, […]",51.09%
Cn1cc(CN2Cc3c(cnn3C)C(COCC3CC3)C2)cn1.O=C(O)C(F)(F)F.O=C(O)C(F)(F)F (centres undefined),Percent Effect,"30.3 µM, […]",-2.121%
Cc1ccc(CN2Cc3nnn(C)c3C(COCC3CC3)C2)s1.O=C(O)C(F)(F)F (centres undefined),Percent Effect,"30.3 µM, […]",19.91%
Cn1ncc2c1CN(Cc1ccccc1F)CC2COCC1CC1.O=C(O)C(F)(F)F.O=C(O)C(F)(F)F (centres undefined),Percent Effect,"30.3 µM, […]",24.46%
CNC(=O)[C@H]1C[C@@H]2CN(S(=O)(=O)c3ccc(C)cc3)C[C@@H]2N1C.O=C(O)C(F)(F)F,Percent Effect,"30.3 µM, […]",7.67%
CC(=O)Nc1nc(-c2ccc(F)cc2)c[nH]1,Percent Effect,"30.3 µM, […]",-6.024%
NCCC(=O)N1CCC2(CC1)CN(C(=O)Cc1ccc(Cl)cc1)CCO2,Percent Effect,"30.3 µM, […]",-0.5643%
CN1CC(=O)N(c2ccsc2)CC12CCN(S(C)(=O)=O)C2.O=C(O)C(F)(F)F (centres undefined),Percent Effect,"30 µM, 30.03 µM",2.434%
COCCN1C[C@@H]2[C@@H](OC)CCN(Cc3ccco3)[C@@H]2C1.O=C(O)C(F)(F)F.O=C(O)C(F)(F)F,Percent Effect,"30.3 µM, […]",5.523%
COCCN1C[C@H]2[C@@H](C1)N(Cc1ccc(C)o1)CC[C@H]2OC,Percent Effect,"30 µM, 30.03 µM",22.66%
COCCN1C[C@@H]2[C@@H](OC)CCN(Cc3ccc(C)o3)[C@@H]2C1.O=C(O)C(F)(F)F.O=C(O)C(F)(F)F,Percent Effect,"30.3 µM, […]",53%
CC(c1ccccn1)N(C)Cc1ccc(CCC(C)(C)O)cc1 (centres undefined),Percent Effect,"30.3 µM, […]",34.83%
C/C(=C\c1ccco1)CN(C)C(C)c1ccccn1 (centres undefined),Percent Effect,"30.3 µM, […]",72.9%
CCC(CO)N(C/C(C)=C/c1ccco1)Cc1ccccn1 (centres undefined),Percent Effect,"30.3 µM, […]",3.364%
O=C(c1cscn1)N1CCCCC1c1nc2cc(F)ccc2[nH]1 (centres undefined),Percent Effect,"30.3 µM, […]",28.33%
CCS(=O)(=O)NCCCNCc1c(C)nn(C)c1N(C)C,Percent Effect,30 µM,-21.2%
O=C(O)C(F)(F)F.O=C1CC(c2ccccc2)C2(CCN(CC3CC3)CC2)N1 (centres undefined),Percent Effect,"30 µM, 30.03 µM",17.34%
CCc1nc(C2CCCN2C(=O)Cc2cccs2)no1 (centres undefined),Percent Effect,30 µM,2.577%
Cc1cc(S(=O)(=O)NCC(C)(C)N)c(F)cc1F.Cl,Percent Effect,"30.3 µM, […]",25.52%
CCOc1nc2cnccc2n(CC(=O)NCc2ccco2)c1=O,Percent Effect,"30.3 µM, […]",-11.31%
CCc1nc(NCCCn2cccn2)c2c(n1)c(C)nn2CC,Percent Effect,"30.3 µM, […]",-48.93%
CCn1nc(C)c2nc(C)nc(NCCc3ccccc3)c21,Percent Effect,"30.3 µM, […]",36.57%
CCCc1nc(NCCOC)c2c(n1)c(C)nn2CC,Percent Effect,"30.3 µM, […]",9.64%
CCCc1nc(NCCCOCC)c2c(n1)c(C)nn2CC,Percent Effect,"30.3 µM, […]",51.09%
CCCc1nc(NCCCn2cccn2)c2c(n1)c(C)nn2CC,Percent Effect,"30.3 µM, […]",56.39%
CCn1nc(C)c2nc(C)nc(NCCCn3cccn3)c21,Percent Effect,"30.3 µM, […]",-10.11%
CCCc1nc(NCCc2ccccc2)c2c(n1)c(C)nn2CC,Percent Effect,"30.3 µM, […]",98.89%
CCCc1nc(NCCCOC)c2c(n1)c(C)nn2CC,Percent Effect,"30.3 µM, […]",-43.63%
CCCc1nc(NCCCO)c2c(n1)c(C)nn2CC,Percent Effect,"30 µM, 30.03 µM",3.921%
CCCNC(=O)CSCc1ccc(S(=O)(=O)N(C)C)o1,Percent Effect,"30.3 µM, […]",6.939%
Nc1nc2c(c(NCC(c3cccnc3)N3CCOCC3)n1)CCNC2 (centres undefined),Percent Effect,"30.3 µM, […]",45.62%
CCC(Nc1nnnn1-c1ccccc1)C(=O)NCc1cccs1 (centres undefined),Percent Effect,"30.3 µM, […]",14.73%
